# Test results taken from paper PMC8384837, “Expanding the binding specificity for RNA recognition by a PUF domain”.
# Legend:
# Assay in all cases: yeast three-hybrid, YBZ-1, SC-Leu-His + 0.5 mM 3-AT, 4 days
# Conditions in all cases: tags: N-Gal4 AD-HA kept; label: inside an RPR1-promoter hybrid RNA with tandem MS2 sites; ssRNA
# PUM1 PUF domain R5-SEQ = PUM1 PUF domain R5-SEQ (Homo sapiens, UniProt Q14671 828-1176, C1007S;R1008E)
# In short: (§1)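 Matching RNA elements and Pumilio-1 PUF domain libraries, randomized at the three base-contacting residues of every repeat, were co-expressed from a centromeric plasmid in strain YBZ-1 (LexA–MS2 coat fusion, HIS3 reporter). The repeat regions were PCR-amplified and Illumina-sequenced from cells grown four days on SC-Leu (input) or SC-Leu-His + 0.5 mM 3-AT (selection). The interaction score is the log change in variant frequency from input to selection. It is computed in log2, with a pseudocount of 1 for absent variants.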
# PUM1 PUF domain R3-PRE = PUM1 PUF domain R3-PRE (Homo sapiens, UniProt Q14671 828-1176, C935P;Q939E)
# In short: as §1
# PUM1 PUF domain R5-KAL = PUM1 PUF domain R5-KAL (Homo sapiens, UniProt Q14671 828-1176, C1007K;R1008A;Q1011L)
# In short: as §1
# PUM1 PUF domain R5-NIA = PUM1 PUF domain R5-NIA (Homo sapiens, UniProt Q14671 828-1176, C1007N;R1008I;Q1011A)
# In short: as §1
# PUM1 PUF domain R2-VYP = PUM1 PUF domain R2-VYP (Homo sapiens, UniProt Q14671 828-1176, N899V;Q903P)
# In short: as §1
# PUM1 PUF domain R4-FNL = PUM1 PUF domain R4-FNL (Homo sapiens, UniProt Q14671 828-1176, N971F;H972N;Q975L)
# In short: as §1
# PUM1 PUF domain R4-AWP = PUM1 PUF domain R4-AWP (Homo sapiens, UniProt Q14671 828-1176, N971A;H972W;Q975P)
# In short: as §1
# PUM1 PUF domain R7-CWP = PUM1 PUF domain R7-CWP (Homo sapiens, UniProt Q14671 828-1176, S1079C;N1080W;E1083P)
# In short: as §1
sequence,measurement,setting,value
GGCUAGAACUAGUGGAUCCCCCGGCGCCCGGCGGCUCGAGCCCGGGUAAGUGUGAAUAGUCUGCAUGCCGCCGGGCGCCAUGCCUGCAGGUCGACUCUAGAAAACAUG,binding signal,PUM1 PUF domain R5-SEQ,3.78 log2 enrichment (interaction score)
GGCUAGAACUAGUGGAUCCCCCGGCGCCCGGCGGCUCGAGCCCGGGUAAGUGUAAAUAGUCUGCAUGCCGCCGGGCGCCAUGCCUGCAGGUCGACUCUAGAAAACAUG,binding signal,PUM1 PUF domain R3-PRE,3.66 log2 enrichment (interaction score)
GGCUAGAACUAGUGGAUCCCCCGGCGCCCGGCGGCUCGAGCCCGGGUAAGUGUAAGUAGUCUGCAUGCCGCCGGGCGCCAUGCCUGCAGGUCGACUCUAGAAAACAUG,binding signal,PUM1 PUF domain R3-PRE,4.92 log2 enrichment (interaction score)
GGCUAGAACUAGUGGAUCCCCCGGCGCCCGGCGGCUCGAGCCCGGGUAAGUGUCAAUAGUCUGCAUGCCGCCGGGCGCCAUGCCUGCAGGUCGACUCUAGAAAACAUG,binding signal,PUM1 PUF domain R5-KAL,3.48 log2 enrichment (interaction score)
GGCUAGAACUAGUGGAUCCCCCGGCGCCCGGCGGCUCGAGCCCGGGUAAGUGUUAAUAGUCUGCAUGCCGCCGGGCGCCAUGCCUGCAGGUCGACUCUAGAAAACAUG,binding signal,PUM1 PUF domain R5-KAL,3.43 log2 enrichment (interaction score)
same,binding signal,PUM1 PUF domain R5-NIA,4.96 log2 enrichment (interaction score)
GGCUAGAACUAGUGGAUCCCCCGGCGCCCGGCGGCUCGAGCCCGGGUAAGUGUAAAAAGUCUGCAUGCCGCCGGGCGCCAUGCCUGCAGGUCGACUCUAGAAAACAUG,binding signal,PUM1 PUF domain R2-VYP,3.97 log2 enrichment (interaction score)
GGCUAGAACUAGUGGAUCCCCCGGCGCCCGGCGGCUCGAGCCCGGGUAAGUGUAUAUAGUCUGCAUGCCGCCGGGCGCCAUGCCUGCAGGUCGACUCUAGAAAACAUG,binding signal,PUM1 PUF domain R4-FNL,3.56 log2 enrichment (interaction score)
same,binding signal,PUM1 PUF domain R4-AWP,6.43 log2 enrichment (interaction score)
GGCUAGAACUAGUGGAUCCCCCGGCGCCCGGCGGCUCGAGCCCGGGUAAGUGUACAUAGUCUGCAUGCCGCCGGGCGCCAUGCCUGCAGGUCGACUCUAGAAAACAUG,binding signal,PUM1 PUF domain R4-FNL,1.89 log2 enrichment (interaction score)
same,binding signal,PUM1 PUF domain R4-AWP,5.02 log2 enrichment (interaction score)
GGCUAGAACUAGUGGAUCCCCCGGCGCCCGGCGGCUCGAGCCCGGGUAAGUUUAAAUAGUCUGCAUGCCGCCGGGCGCCAUGCCUGCAGGUCGACUCUAGAAAACAUG,binding signal,PUM1 PUF domain R7-CWP,4.38 log2 enrichment (interaction score)
